Screens (PubChem)
D1 potentiator: Potentiators of Human D1 Dopamine Receptor: qHTS | potentiation, % at 10 µM | D(1A) dopamine receptor (Homo sapiens), P21728 | hit rate 0.036% among 360,000 | HEK293 TREx D1 cells, calcium flux, dopamine EC20 potentiation; in the data active = potentiation above about 30%; note: 0% is about no effect
Target sequence (P21728 whole entry, looked up): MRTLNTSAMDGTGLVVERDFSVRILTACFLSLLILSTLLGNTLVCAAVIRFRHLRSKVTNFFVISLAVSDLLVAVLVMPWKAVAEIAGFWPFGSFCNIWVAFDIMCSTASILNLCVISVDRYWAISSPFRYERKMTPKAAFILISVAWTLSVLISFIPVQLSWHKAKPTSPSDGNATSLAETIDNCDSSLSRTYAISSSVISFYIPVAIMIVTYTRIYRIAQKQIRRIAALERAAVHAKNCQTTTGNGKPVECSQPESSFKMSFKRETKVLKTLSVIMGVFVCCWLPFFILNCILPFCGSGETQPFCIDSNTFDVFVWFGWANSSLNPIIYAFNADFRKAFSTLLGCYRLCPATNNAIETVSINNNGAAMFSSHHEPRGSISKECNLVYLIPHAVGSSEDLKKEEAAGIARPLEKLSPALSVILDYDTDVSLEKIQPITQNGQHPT
D1 agonist: Allosteric Agonists of the Human D1 Dopamine Receptor: qHTS. activation, % at 2 µM. D(1A) dopamine receptor (Homo sapiens), P21728. hit rate 1% among 360,000. HEK293 T-REx D1 cells, calcium flux, agonist mode; note: 0% is about no effect
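Inducible HEK293 T-REx D1 cells, force-coupled to calcium signalling, were plated at 4000 cells/well with tetracycline and held overnight at 30 C. After no-wash calcium dye loading, compound-evoked calcium rise over 180 s flagged agonists.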
TRHR enhancer: qHTS for Small Molecule Agonists and Allosteric Enhancers of Human TRH Receptor: Primary Screen for Enhancers; Thyrotropin-releasing hormone receptor (Homo sapiens), P34981; TRHR cells, fluo-8 calcium fluorescence, EC20 TRH enhancement; enhancement, % at 2 µM; hit rate 0.66% among 360,000; AID 493056, 2011; in the data active = enhancement above about 30%; note: 0% is about no effect
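Enhancer read-out: after compound pinning and an initial kinetic agonist-mode read, an EC20 of TRH (10 nM final) was injected and fluo-8 calcium signal (Ex 480/Em 530) followed at 1 s/cycle for 100 cycles in TRHR-expressing cells.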
TRHR agonist: qHTS for Small Molecule Agonists and Allosteric Enhancers of Human TRH Receptor: Primary Screen for Agonists | activation, % at 2 µM | AID 493084, 2011 | hit rate 0.18% among 360,000 | TRHR cells, calcium flux fluo-8, FDSS agonist mode; note: 0% is about no effect
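Steps: seed TRHR cells overnight; add fluo-8 no-wash Ca dye, RT 30 min–1.5 h; record 10 s baseline; pin-transfer compounds; monitor fluorescence 1 cycle/s for the agonist window. Calcium increases flag candidate agonists.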
D1 antag: Antagonist of Human D 1 Dopamine Receptor: qHTS; D(1A) dopamine receptor (Homo sapiens), P21728; HEK293 TREx D1 cells, calcium flux, dopamine EC80; stronger effect = lower value; activity change, negative = inhibition, % at 10 µM; hit rate 3.2% among 360,000; in the data active = activity change below about -30%; note: % is set by controls: 0 for no effect and ±100 for the full control effect
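Tetracycline-induced HEK293 T-REx cells with force-coupled D1 receptor were loaded with a no-wash calcium dye. Compound was added after a 10 s baseline and read kinetically for 180 s; EC80 dopamine was then added and calcium flux followed another 180 s.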
USP1-UAF1 inh: Inhibitors of USP1/UAF1: Primary Screen. Ubiquitin carboxyl-terminal hydrolase 1 (Homo sapiens), O94782. hit rate 0.23% among 390,000. recombinant USP1/UAF1, Ub-Rhodamine cleavage fluorescence. Potency, µM (top dose mostly 57.1 µM), inactives show at the top dose activity change, negative = inhibition, most hits filed as inhibitors. AID 743255, 2014; active = well fitted inhibition curve with a large enough effect; note: potency is the fitted concentration of half-maximal effect; % is set by controls: 0 for no effect and ±100 for the full control effect; nearly all actives have a fitted effect of over 60% in size
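High-throughput fluorogenic screen: 1nM USP1/UAF1 complex, Ub-Rho substrate 150nM final, 50mM HEPES pH 7.8 with 0.5mM EDTA, 0.1 mg/ml BSA, 1mM TCEP and 0.01% Tween-20.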
* marks the source's active call; other numbers are inactive results; ? = inconclusive; nt = not tested or not shown; ! = a repeat was not active. In the library only some 4.4% were active in any assay of this set; here they are far more common. Cut-off read from the data, not from the text of the source, unless noted: active = activation above about 30%; inactive = the rest.

SMILES	D1 potentiator	D1 agonist	TRHR enhancer	TRHR agonist	D1 antag	USP1-UAF1 inh
O=C(C1CC1)N1CCc2cc(Br)cc(S(=O)(=O)Nc3ccc(F)c(F)c3)c21	0	9	-7	0	-31*	-35%
O=C(Nc1ccc(Br)cc1)c1ccc(Br)c(S(=O)(=O)N2CCCCC2)c1	4	9	-10	2	-43*	-34%
CC(=O)Nc1ccc(NC(=O)c2ccc(S(=O)(=O)N(C)c3ccccc3)cc2)cc1	-11	5	-9	0	-10	-21%
O=C(c1ccccc1F)c1cc2c(cc1[N+](=O)[O-])OCCO2	-2	2	6	-1	-9	-17%
Cc1csc(NC(=O)CCNS(=O)(=O)c2ccc3c(c2)c(=O)n(C)c(=O)n3C)n1	4	-1	10	0	9	-16%
NCC(c1ccc(Cl)cc1Cl)c1c[nH]c2ccccc12 (centres undefined)	-3	41*	0	1	-11	-4%
Nc1ccc2c(c1)Nc1ccccc1CC2	-7	0	-7	0	-31*	-26%
O=C(NCc1ccco1)C1CCCN(c2nnc(-n3cccc3)s2)C1 (centres undefined)	-1	2	6	0	-39*	-10%
O=C(/C=C/c1cccc([N+](=O)[O-])c1)Nc1cccc(NC(=O)c2cccs2)c1	0	2	18	1	-46*	-9%
Cc1cccc(C2(c3cccc(C)c3)CC2C(=O)Nc2ccc([N+](=O)[O-])cc2O)c1 (centres undefined)	-5	12	-6	0	-33*	?
C/C(=N/Nc1ccccc1[N+](=O)[O-])c1ccc([N+](=O)[O-])cc1	7	1	6	-1	10	4%
O=C(OCC(=O)C12CC3CC(CC(C3)C1)C2)c1ccc(O)cc1O	43*	93*	-6	0	-1	-11%
Cc1cc(C)c2c(N)c(-c3nnc(SCc4ccc(Cl)cc4)n3C)sc2n1	3	0	-5	0	-39*	-20%
c1ccc(CNc2ncnc3c2cnn3Cc2ccccc2)cc1	-9	52*	-1	8	-15	-22%
Cc1ccc(CC(=O)N2CCN(c3ccc([N+](=O)[O-])cc3)CC2)cc1	-8	10	3	0	-42*	-7%
COc1cccc(C(=O)NNC2=C(C(=O)C(F)(F)F)CCC2)c1	1	4	33*	0	8	-21%
CC(=O)Nc1ccc(Nc2nc(C)c([N+](=O)[O-])c(Nc3ccccc3)n2)cc1	1	2	-3	0	49	-21%
COc1ccccc1CNC(=O)CN1C(=O)CCc2cc(S(=O)(=O)N3CCOCC3)ccc21	0	2	1	-1	4	-14%
CC(C)N(c1ccccc1)c1ccc(NC(=S)NCCN(C)C)cc1	-4	34*	-4	2	8	-6%
CC(C)c1nnc(NC(=O)c2nc(S(=O)(=O)Cc3ccc(F)cc3)ncc2Cl)s1	5	2	8	1	-1	-20%
COc1ccc([C@H]2CC(=O)C=C(c3ccc(C)c(F)c3)C2)cc1	-2	56*	0	4	-29	-14%
CCCc1nnc(NC(=O)Cc2coc3ccc(C(C)C)cc23)s1	7	-1	-6	1	-1	0%
CCOC(=O)c1c(C)oc2ncnc(NCCCN3CCN(c4cc(C)ccc4C)CC3)c12	2	-1	4	-1	0	-20%
C/C(=N\Nc1ccc([N+](=O)[O-])cc1)c1ccc(O)cc1	-14	37*	-5	7	-27	-17%
COc1ccc(/C=C/C(=O)Nc2nc3n(n2)C(c2ccccc2)C=C(c2ccc(Cl)cc2)N3)cc1 (centres undefined)	-2	9	0	1	5	-8%
SMILES	D1 potentiator	D1 agonist	TRHR enhancer	TRHR agonist	D1 antag	USP1-UAF1 inh
CCC(Sc1nc2nccnc2c(=O)n1Cc1ccc(F)cc1)C(=O)NC1CCCCC1 (centres undefined)	0	2	15	0	-9	5%
CC(=O)Nc1sc2c(c1C(c1cccc(Cl)c1)N1CCN(CCO)CC1)CCCC2 (centres undefined)	-5	15	12	3	-30*	-12%
Cc1ccc(Cn2c(CN3CCC(C(=O)NCC(C)c4ccccc4)CC3)cc3ccccc32)cc1 (centres undefined)	-5	3	-1	0	-6	-18%
CCOc1ccc(CNS(=O)(=O)c2cc3c(cc2C)NC(=O)CO3)cc1	1	3	3	0	-27	?
Cc1cccc(-n2c(CNC(=O)c3cccc(F)c3)nnc2SCC(=O)Nc2ccccc2F)c1	-3	1	-2	1	-9	7%
COc1cccc(-c2nnc(NC(=O)c3ccc(Cl)s3)o2)c1	-5	73*	1	-1	-36*	-25%
O=C(Nc1ccc(Oc2cccnc2)cc1)c1ccccc1F	-10	13	-7	1	-42*	-2%
CCc1ccccc1N1CC(c2nc3ccccc3n2CC(C)C)CC1=O (centres undefined)	-2	-1	-4	0	21	-16%
CC1CCCC/C1=N\Nc1ccc(S(N)(=O)=O)cc1[N+](=O)[O-] (centres undefined)	-3	6	1	0	-30*	-3%
Cc1c(Cl)cccc1NC(=O)CSc1nc(=O)n(Cc2cccnc2)c2c1CCC2	3	-3	-2	0	nt	-13%
CC(C(=O)Nc1cc(Cl)cc(Cl)c1)N1CCCC1 (centres undefined)	-13	33*	-3	2	-29	-9%
COc1cccc(-n2c(CN3CCN(Cc4ccccc4)CC3)nc3ccc([N+](=O)[O-])cc3c2=O)c1	-3	0	3	0	16	nt
CCc1ccc(NC(=O)C(CC)c2ccccc2)cc1 (centres undefined)	14	41*	-9	12	3	-10%
O=C(Nc1cccc([N+](=O)[O-])c1)c1ccc(-c2ccccc2)cc1	-8	15	8	1	-59*	-17%
COc1cccc(-c2cc(C(=O)NCCc3ccc(C)cc3)[nH]n2)c1	-3	9	0	-1	-70*	-15%
CN1CCc2cccc3c2[C@@H]1Cc1ccc(O)c(O)c1-3	-7	17	0	0	-58*	-10%
O=C(CSc1nc2c([nH]c3ccccc32)c(=O)n1-c1ccccc1)NCc1ccc(F)cc1	-4	4	3	0	2	3%
Cn1c2cc(C#N)sc2c2cnn(Cc3ccccc3F)c(=O)c21	0	0	5	0	12	nt
